Assay outcomes (PubChem)
Sfp PPTase inh – blocks B. subtilis Sfp PPTase activity. Q9F4F7. Biochemical Sfp PPTase activity, qHTS. Potency, µM, inactives show largest response in the series, negative = inhibition, hits mostly inhibitors. 310,000 compounds, 3.5% hits;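 also: the enzyme is Sfp with the accession as filed and its product quenches rhodamine fluorescence; 0% = enzyme reaction without inhibitor and -100% = no enzyme wells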
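Step 1, compound plus 15 nM Sfp-PPTase, 15 min, room temperature. Step 2, add rhodamine-CoA (5 uM) and BHQ-2-YbbR (12.5 uM). Step 3, read 525/598 nm fluorescence at 0 and 30 min.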
HP1b binding inh – blocks HP1-beta chromodomain binding to methylated histone tails; 390,000 compounds, 0.56% hits; Potency, µM (series often up to 114 µM), inactives show top-dose activity change, negative = inhibition, actives largely listed as inhibitors; P83916; AlphaScreen HP1-beta / biotin-H3K9me3 peptide binding; also: nearly all actives have a fitted effect of over 70% in size
Target sequence (P83916 whole entry, looked up): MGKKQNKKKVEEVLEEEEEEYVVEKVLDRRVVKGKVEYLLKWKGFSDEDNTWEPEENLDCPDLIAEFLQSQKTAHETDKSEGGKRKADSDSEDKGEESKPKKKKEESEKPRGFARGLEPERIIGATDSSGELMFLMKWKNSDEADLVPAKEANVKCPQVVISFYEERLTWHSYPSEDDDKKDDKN
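Compound inhibition of the preformed complex between 50 nM HP1-beta and 50 nM biotinylated H3K9me3 peptide was read by AlphaScreen. Buffer was PBS pH 7.4 with 0.01% Tween-20. Incubations ran 30 min at room temperature, with 10 ug/mL donor/acceptor beads.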
G9a block – G9a (human) methyltransferase inhibition; 350,000 compounds, 8.8% hits; G9a H3K9 monomethylation, AlphaScreen, 2 h; AID 504332; Potency, µM (top dose mostly 102 µM), for inactives: at the highest dose activity, negative = inhibition, hits mostly inhibitors; Q96KQ7; also: % is scaled to controls: 0 for no effect and ±100 for the full control effect; nearly all actives have a fitted effect of over 75% in size
Target sequence (Q96KQ7 913-1193 limits assumed): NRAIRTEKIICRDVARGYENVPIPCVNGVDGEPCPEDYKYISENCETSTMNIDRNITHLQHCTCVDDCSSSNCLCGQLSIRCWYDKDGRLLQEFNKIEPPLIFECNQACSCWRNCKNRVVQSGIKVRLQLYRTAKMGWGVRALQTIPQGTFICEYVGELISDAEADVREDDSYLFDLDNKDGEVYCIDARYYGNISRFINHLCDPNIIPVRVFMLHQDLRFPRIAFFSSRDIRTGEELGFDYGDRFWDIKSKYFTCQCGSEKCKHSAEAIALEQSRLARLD
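Readings reflect AlphaScreen signal from monomethyl-H3K9 antibody detection. HMT at 20 nM; substrate b-H3K9 500 nM; cofactor SAM 20 uM; 2 h RT reaction; compounds tested as titrations in qHTS with 15 min preincubation.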
JMJD2A Tudor inh – inhibitors of human JMJD2A Tudor domain; AlphaScreen JMJD2A-Tudor / H3K4me3 peptide binding; Potency, µM (doses to about 114 µM), inactives show at the highest dose activity change, negative = inhibition, actives largely listed as inhibitors; 390,000 compounds, 4.4% hits; also: % is scaled to controls: 0 for no effect and ±100 for the full control effect; nearly all actives have a fitted effect of over 50% in size
BAZ2B block – blocks human BAZ2B; AlphaScreen BAZ2B-H3K14Ac peptide displacement; Potency, µM (series often up to 114 µM), for inactives: at the top dose activity change, negative = inhibition, actives largely listed as inhibitors; 360,000 compounds, 4.4% hits; AID 504333; also: % is scaled to controls: 0 for no effect and ±100 for the full control effect; nearly all actives have a fitted effect of over 60% in size
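In this displacement format the biotinylated H3(5-23) peptide acetylated at Lys14 serves as ligand at 50 nM, with BAZ2B at 50 nM in PBS pH 7.4 containing 0.01% Tween-20. Donor and acceptor beads are 10 ug/mL final.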
Active calls of the source: *; ? = inconclusive; . = no result given; ! = not confirmed by another sample; [ ] = another dose, or the depositor's remark. A selection: hits, their analogues and other compounds. The true share with any hit is near 12%. Calls follow the shape of the dose curve; as a rule, active = well fitted curve in the direction sought with a large enough effect; inconclusive = small, poorly fitted or top-dose-only effect, or another doubt; inactive = no such curve, though single readings can be large; an effect the other way counts as inactive or inconclusive. Potency is read from the fitted curve at half-maximal effect.

SMILES | Sfp PPTase inh | HP1b binding inh | G9a block | JMJD2A Tudor inh | BAZ2B block
Cc1ccccc1-c1ccc2n1Cc1cnnn1-c1ccccc1-2 | . | ? | . | 50µM* | .
Cc1ccc(CC(=O)N2CCN(Cc3ccccc3)CC2)cc1 | 21% | 58% | -52% | -10% | -21%
CCOc1ccc(CN(CCc2ccc3c(c2)OCO3)Cc2cc(OC)ccc2O)cc1 | . | ? | 3.2µM* | 22µM* | ?
NC(Cc1ccccc1)c1nc2ccccc2[nH]1 (stereo not drawn) | -9% | 60% | ? | ? | ?
CN1C(=O)N(C)C(=O)C2(Cc3cc(NC(=O)c4ccc(F)cc4)ccc3N3CCCC32)C1=O (stereo not drawn) | -15% | -18%[57 µM] | . | ? | 17%
CC(N)Cc1c[nH]c2ccc(Cl)cc12 (stereo not drawn) | . | 28% | . | -10% | .
COc1ccc(/C=C2/C(=O)N(Cc3ccco3)C(=O)N(C(C)C)C2=O)cc1 | -18% | -2% | ? | -31% | -35%
Cc1cccc(-n2c(O)c(C=Nc3ccc(Br)cn3)c(=O)[nH]c2=O)c1 | -15% | 11% | . | 10µM* | 1%
CCOC(=O)c1c(NC(NC(=O)CF)C(Cl)(Cl)Cl)sc2c1CCCC2 (stereo not drawn) | -23% | -6% | 45µM* | 40µM* | -36%
C[n+]1cc(P(=S)(c2ccccc2)c2ccccc2)n2ccccc21 | . | . | . | 11% | .
O=[N+]([O-])c1ccccc1 | 23% | . | 28%[59 µM] | . | .
O=C(Oc1ccccc1)N1CCC[C@@]2(CCN(Cc3cc(C(F)(F)F)cc(C(F)(F)F)c3)C2)C1 | 10% | . | -1%[12.7 µM] | . | .
Cc1ccc(CC2C(=O)N(C)C(=O)N(C)C2=O)s1 | 35µM* | 8% | 7.9µM* | -27% | -3%
N#Cc1ccc(CN2CCCC3(CCN(C(=O)Oc4ccccc4)CC3)C2)cc1 | -10% | . | -17%[12.7 µM] | . | .
Cc1c(C(=O)c2cccc3ccccc23)c2cccc3c2n1[C@H](CN1CCOCC1)CO3 | 23% | -9% | 11µM*! | 56µM* | .
COc1ccc(NC(=O)N2C[C@@H]3C[C@@H](C2)c2cccc(=O)n2C3)c(OC)c1 | 6% | 35% | 3.5µM* | -8% | -1%
COc1ccccc1OC(C)C(=O)N1CCC(Cc2ccccc2)CC1 (stereo not drawn) | 5% | -18% | 50µM* | -16% | -26%
COc1cccc(CN2CCN(Cc3cccc(F)c3)CC2)c1 | ? | ? | . | 7.9µM* | 35µM*
CCN(CC)c1ccc(N=Cc2c(O)n(-c3ccccc3C)c(=O)[nH]c2=O)cc1 | ? | -7% | ? | ? | ?
COCCNCCOc1ccc(C(C)(C)c2ccccc2)cc1 | -23% | ? | 11µM* | 32µM* | ?
CCOC(=O)c1ccc(N=C(c2ccccc2)c2c(O)n(C)c(=O)n(C)c2=O)cc1 | ? | 47% | 50µM* | 11% | -12%
COc1ccc2c(c1)CCC1C2CC[C@@]2(C)C1CC[C@@H]2NCCCCCCN1C(=O)C=CC1=O (stereo partly drawn) | . | . | 2.5µM* | . | .
c1ccc2ccccc2c1 | ? | 33% | -1%[0.501 µM] | -9% | 6%
O=P(NS(=O)(=O)c1ccccc1)(Oc1ccccc1)Oc1ccccc1 | 29% | 25% | 56µM* | ? | -39%
COc1ccc2c3c1OC1C(O)C=CC4C(C2)[N+](C)(C)CCC341 (stereo not drawn) | ? | ? | 7.9µM* | 16µM* | 22µM*
SMILES | Sfp PPTase inh | HP1b binding inh | G9a block | JMJD2A Tudor inh | BAZ2B block
CC(C)Oc1ccc(CNC(=O)Oc2ccccc2)cc1 | 3% | 24% | ? | -13% | -4%
COC(=O)C1=Nc2ccccc2/C1=C\c1c(O)n(-c2ccc(OC)cc2)c(=O)[nH]c1=O | 50µM* | 10% | 9%[12.7 µM] | ? | 79µM*
CCn1c(NN=O)nc2ccccc21 | 50µM* | -21% | ? | 89µM* | 56µM*
CCN1C(=O)C(=C2C=C(C)N(Cc3ccco3)C(C)=C2)C(=O)N(CC)C1=S | 3% | 77% | 53% | 20% | 32%
COc1cc(C(=O)Nc2ccc(Br)cc2C(=O)c2ccccc2Cl)cc(OC)c1OC | 7% | 11% | -7%[59 µM] | -20% | 2%
CC(=O)C1=C(O)[C@@H]2[C@@H]3c4c[nH]c5cccc(c45)C[C@@H]3C(C)(C)N2C1=O | -15% | . | . | . | .
Cc1c(C(=O)c2ccc3ccccc3c2)c2cccc3c2n1[C@H](CN1CCOCC1)CO3 | -3% | . | . | . | .
Cc1ccc2[nH]c(C)c(CCNCc3ccco3)c2c1 | 4% | -9%[57 µM] | ? | ? | ?
CC(=O)Nc1ccc2c(c1)CC1(C(=O)N(C)C(=O)N(C)C1=O)C1CCCN21 (stereo not drawn) | -12% | 61% | 35µM* | -7% | -6%
Nc1ccc2c3c(cccc13)CC2 | -5% | -11% | 40µM* | -32% | ?
OCC(Br)(Br)Br | 7% | . | . | . | .
Cn1cc(C=C(C#N)C#N)c2ccccc21 | 5% | 79% | . | -9% | -21%
COc1cc(CC2(CCc3ccncc3)C(=O)N(C)C(=O)N(C)C2=O)cc(OC)c1OC | -2% | 20% | 22µM* | -16% | -15%
COc1ccc(OCC(=O)N2CCN(Cc3ccc4c(c3)OCO4)CC2)cc1 | 26% | 13% | 5% | -6% | -9%
COC(=O)c1c(C)n(Cc2ccccc2)c2ccc(O)cc12 | 50µM* | 38% | 8.9µM* | -15% | -37%
C=C[C@H]1CN2CC[C@@H]1C[C@H]2[C@@H](O)c1ccnc2ccccc12 | 8% | . | 11%[21.5 µM] | . | .
C=C(C)CSc1nnc([C@@H](N)Cc2c[nH]c3ccccc23)o1 | -36% | 41% | . | -33% | -28%
